Data: PubChem BioAssay (NCI)
“And” between values parts separate entries of the source, which are not always exact repeats. Identical values can stand only once. About 83,000 compounds went through this panel and 20% of them were active in at least one assay; those are over-represented in the sample as a whole.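 How to read the values: 0–100, growth inhibition (40 = 60% inhibited); 0, no net growth; -100 to 0, cell death (-40 = 40% of starting cells died; -100 = all dead).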 Unmarked numbers belong to inactive results. The source made the active and inactive calls. The calls were made as follows: active = growth percent below 10; inactive = the rest.

test system: MDA-MB-468 breast; assay: NCI-60 one-dose screen, 48 h (100 = growth as untreated, 0 = no growth, -100 = all killed); settings: 10 µM unless noted

SMILES | growth
N#CCCN=Nc1c(O)[nH]c2ccc([N+](=O)[O-])cc12 | 99.7%
Cn1ccnc1C(=O)/C=C/c1ccc(NC(=O)Nc2ccccc2)cc1 | -45.8% (active)
C=C1C(=O)O[C@H]2[C@H]1CC/C(COC(=O)/C=C\C(=O)NCc1ccc(Cn3c(=O)sn(-c4ccc(Cl)cc4)c3=O)cc1)=C\CC[C@@]1(C)O[C@@H]21 | -83.5% (active)
O=S(=O)(O)c1ccc(O)c(C2CCCCC2)c1 | 103%
Fc1ccc(NCCS)cc1 | 106%
CCOC(=O)c1c(NC(=O)c2ccc(C(F)(F)F)cc2)sc2c3c(ccc12)OCN(C)C3 | -76.9% (active)
CCC1CCc2nc3sc(C(=O)Nc4ccccc4F)c(N)c3cc2C1 (stereo not given) | 25%
Cc1ccsc1-c1ccc2c(c1)COC2(CCCN(C)C)c1ccc(F)cc1 (stereo not given) | -8.34% (active)
COc1cccc2c1C(=O)c1c(O)c3c(c(O)c1C2=O)C[C@@](O)(/C(C)=N/NC(=O)c1cccc([N+](=O)[O-])c1)C[C@@H]3OC1CC(N)C(O)C(C)O1 (stereo not given in full) | -18.9% (active)
O=C(Nc1ccc(Br)cc1)Nc1ccccc1Cl | 69.2%
O=C(NOC[C@H](O)CO)c1ccc(F)c(F)c1Nc1ccc(I)cc1F | 106%
O=C(c1nc2ccccc2[nH]1)C1[C@@H](c2cccc(O)c2)C2CC3CCCCC3N2[C@@]12C(=O)Nc1cc(Cl)ccc12 (stereo not given in full) | 32.5%
O=C(Cn1cncn1)Nc1ccc(-c2nc3ccccc3s2)cc1 | -29.7% (active)
C=C1C(=O)O[C@H]2[C@H]1CC/C(Cn1cc(CNCCc3c[nH]c4ccccc34)nn1)=C\CC[C@@]1(C)O[C@@H]21 | 37.3%
Cc1cc(C(C)(CC(C)C)c2ccc(O)c(C)c2)ccc1O | 103%
O=C1c2c(c3c4cc(O)ccc4oc3c3[nH]c4ccccc4c23)C(=O)N1O | -48.7% (active)
O=c1[nH]c2ccc(Cl)cc2cc1CSc1ccccc1Nc1nccc(-c2ccc(Cl)cc2)n1 | 93.3%
COc1ccc(-c2nc3cc(Cl)c(Cl)cc3n2CC(=O)N=Nc2c(O)[nH]c3ccc(Cl)cc23)cc1 | -40.1% (active)
COc1ccc(/C=C(/C2=NCCN2)n2ccc3ccccc32)cc1 | 89.6%
O/N=C/c1ccc(O)cc1O | 121%

SMILES | growth
c1ccc2c(Cc3csc4ccccc34)csc2c1 | 74%
O=c1ccc2c(ccc3ncccc32)o1 | 107%
CN(C)c1ccc(/C=C/C2=[N+](C)c3ccccc3C2(C)C)cc1 | 6.5% (active)
CCCCCCCCN(CCCCCCCC)CC(O)c1ccc(Cl)c(C)c1Cl (stereo not given) | 105%
COc1cc(NCCCCC(C)N)c2nccc(C)c2c1 (stereo not given) | 10.6%
O=C(Nc1cccc([N+](=O)[O-])c1)c1cc2ccccc2cc1O | -42.8% (active)
O=C1NCC2CCCC1C2 (stereo not given) | 105%
CN(CCO)c1ccc(N2Cc3ccccc3OC3=C2C(=O)c2c(O)ccc(O)c2C3=O)cn1 | -64.7% (active)
Cc1oc2ccc(O)c(CN3CCCCCC3)c2c1C(=O)Nc1ccc(C(F)(F)F)cc1 | 5.74% (active)
Cc1cc(C)nc(SCC(=O)Nc2cccc(N=Cc3ccccc3O)c2)n1 | 87.8%
O=S(=O)(NCCCNc1nccc(-c2[nH]c(-c3ccccc3)nc2-c2ccc(Cl)c(O)c2)n1)c1cccc(F)c1 | 50.9%
O=C(O)c1ccc(-n2cc(CNc3ccc(F)cc3)c(-c3ccc(C(F)(F)F)cc3)n2)cc1 | 83.2%
Cc1nn2c(/C=C3/C(=O)Nc4cc(Cl)ccc43)c(-c3ccccc3)nc2s1 | 11%
COc1ccc(NC(=O)c2ccc(Cl)cc2Cl)cc1 | 96.5%
O=C(CCCSc1nc(-c2ccccc2)cc(-c2ccccc2)n1)NO | -38% (active)
COc1cc(/C=N/Nc2nc3c([nH]2)c(=O)n(C)c(=O)n3C)ccc1O | 103% and 122%
C=C(C)[C@@H]1CC[C@]2(C(=O)O)CC[C@]3(C)[C@H](CC[C@@H]4[C@@]5(C)C[C@@H](CC#Cc6ccccc6C)C(=O)C(C)(C)[C@@H]5CC[C@]43C)[C@@H]12 | 17.2%
CC[C@H](CC[C@@H](C)[C@H]1CC[C@H]2[C@@H]3CC=C4C[C@@H](OCCc5nn[nH]n5)CC[C@]4(C)[C@H]3CC[C@]12C)C(C)C | 118%
COc1cc2cc(Oc3ccc(NC(=O)Nc4ccc(F)c(C(F)(F)F)c4)cc3)c(C)nc2cc1OCCN(C)C | 93.4%
COc1cc(OC)c(C(=O)/C=C/c2cc3c(cc2OCc2ccccc2)OC(C)(C)CC3)cc1CC=C(C)C | 26.2%
